{"source": "PubChem BioAssay AID2546", "about": "(National Center for Advancing Translational Sciences (NCATS), 2010)", "note": "About 11,000 (3.5%) of roughly 310,000 compounds were called active. A call without a number means that no potency is given here. Another 8% or so got no clear call; they are omitted. This is one part of a sample in which actives are shown more often than they occur. The call rests on the fitted dose curve; in most records, active means well fitted inhibition curve with a large enough effect; inconclusive means small, poorly fitted or top-dose-only effect, or effect the other way; inactive means flat fitted curve, though single readings scatter. Potency means the concentration at half of the fitted maximal effect.", "data": [{"test": "VP16 counterscreen qHTS for inhibitors of ROR gamma transcriptional activity;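 further: Gal4-VP16 expression switched on by copper sulfate through the metallothionein promoter; nearly all actives have a fitted effect of over 50% in size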", "conditions": "Drosophila S2 Gal4-VP16 UAS-luciferase, luminescence, 20 h; series mostly up to 53.6 µM", "values": [{"smiles": "O=C(Nc1ccc(S(=O)(=O)N2CCOCC2)cc1)c1ccc2ncsc2c1", "Potency": "inactive"}, {"smiles": "CC(C)C[C@H]1CN=C(Nc2ccccc2)N1CC1CCCCC1", "Potency": "inactive"}, {"smiles": "COc1ccc(C(=O)NC2CCCc3c2cnn3-c2cccc(C)c2C)c(OC)n1", "note": "(centres undefined)", "Potency": "12.6 µM (active)"}, {"smiles": "Cn1c(=O)c2c(nc(NCCc3ccccc3)n2Cc2ccccc2)n(C)c1=O", "Potency": "6.31 µM (active)"}, {"smiles": "CN(C)c1ccc(-n2cccc2/C=N/n2cnnc2)cc1", "Potency": "14.1 µM (active)"}, {"smiles": "O=C(CN1C(=O)C2C3CCC(C3)C2C1=O)Oc1ccc2ccccc2c1", "note": "(centres undefined)", "Potency": "inactive"}, {"smiles": "COc1ccc(NC(=O)CCCC(=O)c2ccccc2)cc1", "Potency": "inactive"}, {"smiles": "CCCc1ccc(OCCNC(=O)c2ccccc2Br)cc1", "Potency": "inactive"}, {"smiles": "CC(=O)Nc1cccc(/C(C)=N/NC(=O)c2c(-c3ccccc3Cl)noc2C)c1", "Potency": "20 µM (active)"}, {"smiles": "CCC1Sc2ccc(S(=O)(=O)CCC(=O)NCc3cccs3)cc2NC1=O", "note": "(centres undefined)", "Potency": "inactive"}, {"smiles": "COc1ccc(OCc2cc(C(=O)N3CCCC3)no2)c2ccccc12", "Potency": "inactive"}, {"smiles": "O=C(CCl)NNc1cccc(Cl)n1", "Potency": "inactive"}, {"smiles": "O=C(Nc1ccc(S(=O)(=O)N2CCCCCC2)cc1)c1c(F)cccc1F", "Potency": "inactive"}, {"smiles": "O=C(Nc1cccc([N+](=O)[O-])c1)Nc1ccc(Cl)cn1", "Potency": "inactive"}, {"smiles": "CCC1=Nc2cc(C(=O)NCCN3CCCC3)ccc2Sc2ccc(C)cc21", "Potency": "inactive"}, {"smiles": "Cc1c2cnn(CC(=O)NCCCN3CC(C)CC(C)C3)c(=O)c2c(C)n1Cc1ccc(Cl)cc1", "note": "(centres undefined)", "Potency": "inactive"}, {"smiles": "O=C(NCc1ccco1)c1cccn2c(=O)c3c4c(sc3nc12)CCCC4", "Potency": "11.2 µM (active)"}, {"smiles": "CCCc1cc(=O)oc2cc(OCC(=O)Nc3ccc(CN4CCOCC4)cc3)c(Cl)cc12", "Potency": "inactive"}, {"smiles": "CC(NC(=S)Nc1ccc(S(N)(=O)=O)cc1)c1ccc2c(c1)OCO2", "note": "(centres undefined)", "Potency": "inactive"}, {"smiles": "Cc1ccc(NC(=S)NCCN2CCOCC2)cc1", "Potency": "inactive"}, {"smiles": "CC1=C(C(=O)NC2CC(C)(C)Cc3c2cnn3-c2ccc(C)cc2)OCCO1", "note": "(centres undefined)", "Potency": "inactive"}, {"smiles": "CC(=O)CCC(=O)c1ccc2ccccc2c1", "Potency": "inactive"}, {"smiles": "CN(c1cccc(NC(=O)c2ccc(CN3CCc4ccccc4C3)cc2)c1)S(C)(=O)=O", "Potency": "inactive"}, {"smiles": "CCOC(=O)c1ccc(NC(=O)C2CC(=O)Nc3nc4ccccc4n32)cc1", "note": "(centres undefined)", "Potency": "inactive"}, {"smiles": "COC(=O)c1cc(NC2c3ccccc3C(=O)N2c2ccc(Cl)cn2)cc(C(=O)OC)c1", "note": "(centres undefined)", "Potency": "11.2 µM (active)"}, {"smiles": "O=C(NC1CCN(Cc2ccccc2)CC1)c1c(F)cccc1F", "Potency": "inactive"}, {"smiles": "OC(c1nc2ccc(F)cc2[nH]1)C(O)c1nc2ccc(F)cc2[nH]1", "note": "(centres undefined)", "Potency": "inactive"}, {"smiles": "COc1cc(Nc2nc3ccc(Cl)cc3n3cnnc23)cc(OC)c1OC", "Potency": "inactive"}, {"smiles": "O=S(=O)(c1ccccc1)c1nc(-c2ccccc2)oc1NCCCN1CCOCC1", "Potency": "inactive"}, {"smiles": "COc1ccccc1/C=C/C(=O)NC(=S)N1CCOCC1", "Potency": "8.91 µM (active)"}, {"smiles": "O=C1/C(=C\\c2cccnc2)CN(Cc2ccccc2)C/C1=C\\c1cccnc1", "Potency": "2 µM (active)"}, {"smiles": "CS(=O)(=O)N1CCN(CC(=O)NC2CCCC2)CC1", "Potency": "inactive"}, {"smiles": "COc1ccccc1N1CC(C(=O)Nc2nnc(SCC(=O)NCC3CCCO3)s2)CC1=O", "note": "(centres undefined)", "Potency": "inactive"}, {"smiles": "COc1cc(C(=O)NCc2nnc(SCC(=O)Nc3nc4ccc(C)cc4s3)o2)cc(OC)c1OC", "Potency": "3.16 µM (active)"}, {"smiles": "Cc1ccc2nc(SCC(=O)NC3CCCC3)[nH]c2c1", "Potency": "inactive"}, {"smiles": "CCC(=O)c1ccc(OC(=O)/C=C/c2cc(OC)c(OC)c(OC)c2)cc1", "Potency": "inactive"}, {"smiles": "CCNC(=O)N1c2ccccc2Sc2ccccc21", "activity, negative = inhibition": "-17% [at 10 µM] (inactive)"}, {"smiles": "CN(C)CCCN(C(=O)c1ccc(S(=O)(=O)N2CCCCCC2)cc1)c1nc2ccc(Br)cc2s1", "Potency": "17.8 µM (active)"}, {"smiles": "CCOC(=O)c1c(S(=O)(=O)NCC(=O)Nc2ccc(C)cc2)c(C)n(C)c1C", "Potency": "inactive"}, {"smiles": "Cc1cc(C(=O)N/N=C/c2cc([N+](=O)[O-])cc(C)c2O)n[nH]1", "Potency": "14.1 µM (active)"}, {"smiles": "COc1ccc(N2CCN(C(=O)[C@@H](NC(=O)c3cc(OC)cc(OC)c3)C(C)C)CC2)cc1", "Potency": "inactive"}, {"smiles": "Cc1ccc(O)c(NC(=O)c2cc(-c3ccco3)on2)c1", "Potency": "inactive"}, {"smiles": "COc1ccccc1/C=N\\Nc1cc(C)nc(-n2nc(C)cc2C)n1", "Potency": "0.355 µM (active)"}, {"smiles": "O=C(O)c1ccc(NC(=O)c2cn(-c3ccccc3)nc2-c2ccc(Cl)cc2)cc1", "Potency": "inactive"}, {"smiles": "CCOC(=O)C1(Cc2ccccc2C)CCCN(C(=O)CN2C(=O)CSC2=O)C1", "note": "(centres undefined)", "Potency": "inactive"}, {"smiles": "CCC(C)(C)NC(=O)CN(C(=O)CCC(=O)Nc1nccs1)c1ccc2c(c1)OCO2", "Potency": "inactive"}, {"smiles": "CCc1cccc(C)c1N1C(=O)CN(Cc2ccccc2)C1=S", "Potency": "inactive"}, {"smiles": "CS(=O)(=O)N1CCc2cc(C(=O)Nc3ccccc3Br)ccc21", "Potency": "inactive"}, {"smiles": "COc1ccc(-c2nc(CS(=O)(=O)CC(=O)NCc3cccc(Br)c3)c(C)o2)cc1", "Potency": "inactive"}, {"smiles": "COc1cccc(C(=O)Nc2ccc(N3CCN(C(=O)c4ccco4)CC3)cc2)c1", "Potency": "inactive"}, {"smiles": "CC(C)Sc1nnc([C@H](Cc2ccccc2)NC(=O)OC(C)(C)C)o1", "Potency": "inactive"}, {"smiles": "CC(=O)c1c(C)oc2ccc(NS(=O)(=O)c3ccccc3)cc12", "Potency": "inactive"}, {"smiles": "Cc1ccc2nc(N3C(=O)C(O)=C(C(=O)c4ccco4)C3c3cccc(O)c3)sc2c1", "note": "(centres undefined)", "Potency": "inactive"}, {"smiles": "COc1cccc(C(=O)NCCSc2ccc(Br)cc2)c1", "Potency": "inactive"}, {"smiles": "O=S(=O)(/C=C/c1ccccc1)N1CCNCC1", "Potency": "inactive"}, {"smiles": "Oc1ccccc1CN1CCN(C(c2ccccc2)c2ccccc2)CC1", "Potency": "inactive"}, {"smiles": "O=C(Cn1ncc2c3ccccc3n(Cc3ccccc3)c2c1=O)NCCCN1CCOCC1", "Potency": "inactive"}, {"smiles": "COc1cccc(NC(=O)C(=O)c2cn(CC(=O)N3CCOCC3)c3ccccc23)c1", "Potency": "inactive"}, {"smiles": "COC(=O)c1ccc(CSc2ccccc2C)o1", "Potency": "inactive"}, {"smiles": "Cc1ccc(-c2cnc(NC(=O)CCC(=O)N(C)Cc3ccccc3)n2C)cc1", "Potency": "4.47 µM (active)"}, {"smiles": "COc1cc2ccccc2cc1C(=O)N(CCN(C)C)c1nc2c(F)cccc2s1", "Potency": "inactive"}, {"smiles": "Cc1nn2c(NCCN(C)C)c3c(nc2c1-c1ccccc1)CCC3", "Potency": "0.794 µM (active)"}, {"smiles": "C/C(=N\\NC(=O)c1ccc2ccccc2c1)c1cccnc1", "Potency": "inactive"}, {"smiles": "COc1cc2[nH]c(=S)n(CCN3CCCCC3C)c(=O)c2cc1OC", "note": "(centres undefined)", "Potency": "inactive"}, {"smiles": "COc1cccc(C(=O)N/N=C(\\C)c2cccc(NC(=O)c3ccc(F)cc3)c2)c1OC", "Potency": "inactive"}, {"smiles": "CCOc1ccc(CN2CCN(Cc3ccc4cc(F)ccc4n3)CC2CCO)cc1", "note": "(centres undefined)", "Potency": "inactive"}, {"smiles": "Cc1ccc(OCC(=O)Nc2ccc(S(=O)(=O)Nc3ccccn3)cc2)cc1", "Potency": "inactive"}, {"smiles": "CCn1cc(C(=O)NCCC(=O)NCCO)c(=O)c2cc3c(cc21)OCO3", "Potency": "inactive"}, {"smiles": "O=C(c1ccc2nc(N3CCOCC3)sc2c1)N1CCN(c2ccc(Cl)cc2)CC1", "Potency": "inactive"}]}]}
